Data taken from PubChem BioAssay (NCI).
Values joined by “and” are separate entries in the source; they are usually repeats but may differ in a detail not shown here. Equal values may be shown once. This is part of a sample that, as a whole, favours compounds with a hit. Of some 79,000 tested, about 15% had one in any assay. A number with no mark means an inactive call. Rule as the data show it: active = growth inhibition above about 70%; inactive = the rest.

Test: NCI Yeast Anticancer Drug Screen. Data for the rad50 strain (AID 155);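 also: 0% = growth of vehicle-only cultures of the same strain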
Details: S. cerevisiae rad50 strain growth inhibition, hits give high values; at 50.0 µM unless noted
In short: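 Cells are treated with compound, grown, and their growth is then scored against vehicle-only cultures of the same repair-deficient yeast strain.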
Work on CCCCCCCCCCCCCCCCCCOC(=O)CC(C)=O yielded a growth inhibition of -2.75%. With Clc1nc(-c2ccccc2)ns1 the growth inhibition was 1.9%. Work on O=S(=O)(Cl)c1ccc(Cl)cc1 yielded a growth inhibition of -4.6%. COC(=O)c1nnn(-c2ccc(Cl)cc2C)c1C(=O)c1ccc(OC)cc1 gave a growth inhibition of -33.4%. C#CC1(O)C2CCc3cc(OC)ccc3C2CCC1(C)C(=O)OC (stereo not given) showed a growth inhibition of 10.8%. Compound CCCCCCC(=O)C/C(CCC(=O)N(Cc1ccccc1)Cc1ccccc1)=N\Nc1ccc([N+](=O)[O-])cc1[N+](=O)[O-] has a growth inhibition of 12.8%. For CC1CCC(c2ccccc2)(c2ccccc2)C1=O (stereo not given), the growth inhibition was 11.8%. With OCC1OC(O)C(O)C(O)C1O (stereo not given) the growth inhibition was 5.05% and 8.6%. For CC(=O)NC(C)c1ccccc1 (stereo not given), the growth inhibition was -4.75%. With CCCOC(=O)C1C(c2ccc(OC)cc2)NC(c2ccc(OC)cc2)C(C(=O)OCCC)S1(=O)=O (stereo not given) the growth inhibition was -39.5%. For CCOC(=O)COc1cc2c(cc1C(CC)c1ccc(OC)cc1)OCO2 (stereo not given), the growth inhibition was -14.9%. In the case of CC12C(=O)C(C(c3ccccc3)=C1c1ccccc1)C1C(=O)OC(=O)C12 (stereo not given), the growth inhibition is reported as -6.8%. In the case of C=C1CC2C=CC1C2 (stereo not given), the growth inhibition is reported as 3.65%. Work on COc1ccc(C2S/C(=C\c3ccc(OC)cc3OC)C(=O)N2NC(=O)Cc2ccccc2)cc1 (stereo not given) yielded a growth inhibition of -4.3%. Work on C/C(=N\NS(=O)(=O)c1ccc(C)cc1)c1cccs1 yielded a growth inhibition of -3.9%. COc1ccc2[nH]c3cc4c(=O)c5cc(OC)ccc5[nH]c4cc3c(=O)c2c1 gave a growth inhibition of -31.6%. For O=C(O)c1ccc(NCO)cc1, the growth inhibition was 7.05%. Clc1ccc(N=Nc2nc3ccccc3nc2N=Nc2ccc(Cl)cc2Cl)c(Cl)c1 showed a growth inhibition of -32.5%. CN(C)CCCC(=O)O gave a growth inhibition of -13.3%. O=Cc1ccc(OC(=O)Nc2ccc([N+](=O)[O-])cc2)cc1 gave a growth inhibition of 2.65%. Compound CC(C)OC(=O)/C=C/CCCC1CCCCC1 has a growth inhibition of -10.5%. In the case of O=CNc1cccnc1C1OCCO1, the growth inhibition is reported as 4.85%. COC1OC(CI)C(O)C(O)C1O (stereo not given) showed a growth inhibition of -6.05%. C/C(=N\NS(=O)(=O)c1c(C)cc(C)cc1C)c1ccc[n+]([O-])n1 gave a growth inhibition of 3.95%. COc1ccc(C=NCC(OC)OC)cc1OCc1ccccc1 showed a growth inhibition of -14.9%. COCCOC(=O)COc1ccccc1 showed a growth inhibition of 22.1%. c1ccc(C2=NN(c3ccccc3)CC2)cc1 showed a growth inhibition of -8.3%. COc1cccc(N(CN2CC=CC2=O)C(C)=O)c1 showed a growth inhibition of -1.65%. For CCN(CC)CCC(=O)c1ccc(Cl)cc1, the growth inhibition was 19.6%. Work on CC1=NN(c2ccc(S(=O)(=O)O)cc2)C(=O)C1N=Nc1ccc(-c2ccc(N=Nc3ccc(O)c(C(=O)O)c3)c(C)c2)cc1C (stereo not given) yielded a growth inhibition of 17.6%. With c1ccc(CNCCNCc2ccccc2)cc1 the growth inhibition was 0.3% and 58.3%. For Cc1ccc(CC2CC(=O)NC2=O)cc1 (stereo not given), the growth inhibition was 13.6%. With CC(CN(C)C)C(=O)/C=C/c1ccc(Cl)cc1 (stereo not given) the growth inhibition was 20%. O=C1NC(=O)c2c(O)cccc21 showed a growth inhibition of 38.5%. CCN(CC)CCN(C(=O)C(C)(C)C)c1ccccc1N showed a growth inhibition of -30.8%. Work on CC1=C(CCC(=O)O)c2cc3nc(cc4[nH]c(cc5[nH]c(cc1n2)c(C)c5C1CC1C(=O)O)c(C)c4C1CC1C(=O)O)C(C)=C3CCC(=O)O (stereo not given) yielded a growth inhibition of 0.35%. For C/C(CCC(CC(=O)O)C(C)C)=N\NC(N)=O (stereo not given), the growth inhibition was -5.85%. CCC(C(=O)O)C(=O)O.[NH2-].[NH2-].[Pt+2] gave a growth inhibition of 11.8%. For CC1C2=C(CC(C)(C)CC2=O)NC2=C1C(=O)CC(C)(C)C2, the growth inhibition was -7.3%. Cc1n[nH]c(=O)n1/N=C/c1ccncc1 showed a growth inhibition of 8.45%.

Test: NCI Yeast Anticancer Drug Screen. Data for the mec2-1 strain (AID 157)
Details: S. cerevisiae mec2-1 strain, hits give high values; at 50.0 µM unless noted
In short: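 Each compound was tested on mec2-1 yeast, a strain altered in DNA damage repair or cell cycle control. Growth inhibition is reported relative to vehicle.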
For CCCCCCCCCCCCCCCCCCOC(=O)CC(C)=O, the growth inhibition was -4.55%. Compound Clc1nc(-c2ccccc2)ns1 has a growth inhibition of -9.3%. For O=S(=O)(Cl)c1ccc(Cl)cc1, the growth inhibition was 13.1%. In the case of COC(=O)c1nnn(-c2ccc(Cl)cc2C)c1C(=O)c1ccc(OC)cc1, the growth inhibition is reported as 0.95%. For C#CC1(O)C2CCc3cc(OC)ccc3C2CCC1(C)C(=O)OC (stereo not given), the growth inhibition was -0.2%. CCCCCCC(=O)C/C(CCC(=O)N(Cc1ccccc1)Cc1ccccc1)=N\Nc1ccc([N+](=O)[O-])cc1[N+](=O)[O-] showed a growth inhibition of 16.1%. Compound CC1CCC(c2ccccc2)(c2ccccc2)C1=O (stereo not given) has a growth inhibition of -1.8%. For OCC1OC(O)C(O)C(O)C1O (stereo not given), the growth inhibition was 1.75% and 15.1%. In the case of CC(=O)NC(C)c1ccccc1 (stereo not given), the growth inhibition is reported as 40.1%. CCCOC(=O)C1C(c2ccc(OC)cc2)NC(c2ccc(OC)cc2)C(C(=O)OCCC)S1(=O)=O (stereo not given) showed a growth inhibition of -2.8%. CCOC(=O)COc1cc2c(cc1C(CC)c1ccc(OC)cc1)OCO2 (stereo not given) gave a growth inhibition of -17.6%. Work on CC12C(=O)C(C(c3ccccc3)=C1c1ccccc1)C1C(=O)OC(=O)C12 (stereo not given) yielded a growth inhibition of 2.8%. With C=C1CC2C=CC1C2 (stereo not given) the growth inhibition was -25.4%. With COc1ccc(C2S/C(=C\c3ccc(OC)cc3OC)C(=O)N2NC(=O)Cc2ccccc2)cc1 (stereo not given) the growth inhibition was -50.6%. Work on C/C(=N\NS(=O)(=O)c1ccc(C)cc1)c1cccs1 yielded a growth inhibition of 7.1%. Work on COc1ccc2[nH]c3cc4c(=O)c5cc(OC)ccc5[nH]c4cc3c(=O)c2c1 yielded a growth inhibition of -15.8%. O=C(O)c1ccc(NCO)cc1 gave a growth inhibition of 5.15%. Clc1ccc(N=Nc2nc3ccccc3nc2N=Nc2ccc(Cl)cc2Cl)c(Cl)c1 showed a growth inhibition of -4.6%. CN(C)CCCC(=O)O gave a growth inhibition of -45.4%. O=Cc1ccc(OC(=O)Nc2ccc([N+](=O)[O-])cc2)cc1 gave a growth inhibition of 45%. Work on CC(C)OC(=O)/C=C/CCCC1CCCCC1 yielded a growth inhibition of 6.15%. Work on O=CNc1cccnc1C1OCCO1 yielded a growth inhibition of 5.85%. For COC1OC(CI)C(O)C(O)C1O (stereo not given), the growth inhibition was 2.4%. Compound C/C(=N\NS(=O)(=O)c1c(C)cc(C)cc1C)c1ccc[n+]([O-])n1 has a growth inhibition of 0.2%. Compound COc1ccc(C=NCC(OC)OC)cc1OCc1ccccc1 has a growth inhibition of 7.15%. Compound COCCOC(=O)COc1ccccc1 has a growth inhibition of 23%. c1ccc(C2=NN(c3ccccc3)CC2)cc1 showed a growth inhibition of -3.15%. Work on COc1cccc(N(CN2CC=CC2=O)C(C)=O)c1 yielded a growth inhibition of 6.3%. CCN(CC)CCC(=O)c1ccc(Cl)cc1 showed a growth inhibition of 21.4%. Compound CC1=NN(c2ccc(S(=O)(=O)O)cc2)C(=O)C1N=Nc1ccc(-c2ccc(N=Nc3ccc(O)c(C(=O)O)c3)c(C)c2)cc1C (stereo not given) has a growth inhibition of 20.9%. For c1ccc(CNCCNCc2ccccc2)cc1, the growth inhibition was 4.75% and -16.4%. With Cc1ccc(CC2CC(=O)NC2=O)cc1 (stereo not given) the growth inhibition was -2.95%. Compound CC(CN(C)C)C(=O)/C=C/c1ccc(Cl)cc1 (stereo not given) has a growth inhibition of 19%. Work on O=C1NC(=O)c2c(O)cccc21 yielded a growth inhibition of 23.6%. CCN(CC)CCN(C(=O)C(C)(C)C)c1ccccc1N showed a growth inhibition of -27.9%. With CC1=C(CCC(=O)O)c2cc3nc(cc4[nH]c(cc5[nH]c(cc1n2)c(C)c5C1CC1C(=O)O)c(C)c4C1CC1C(=O)O)C(C)=C3CCC(=O)O (stereo not given) the growth inhibition was 22.4%. With C/C(CCC(CC(=O)O)C(C)C)=N\NC(N)=O (stereo not given) the growth inhibition was 1.8%. CCC(C(=O)O)C(=O)O.[NH2-].[NH2-].[Pt+2] showed a growth inhibition of -6.6%. CC1C2=C(CC(C)(C)CC2=O)NC2=C1C(=O)CC(C)(C)C2 showed a growth inhibition of -26.1%. In the case of Cc1n[nH]c(=O)n1/N=C/c1ccncc1, the growth inhibition is reported as 6.95%.
